Screen size: about 39,000 compounds; about 3,300 (8.5%) were called active. The list comes from a sample in which actives are over-represented; it also holds similar structures and randomly drawn compounds.

This experiment has as its system HepG2. Put plainly: cytotoxicity call (relative viability < 0.9). The conditions noted are these: 10 µM.
`COc1ccc(CN(C)C[C@@H]2OCCCC[C@@H](C)Oc3ccc(NC(=O)Nc4ccc5c(c4)OCO5)cc3C(=O)N([C@H](C)CO)C[C@H]2C)cc1`: the cytotoxicity call was “inactive”. For `CC(C)CNC(=O)C(=O)NCc1ccccn1`, the cytotoxicity call was “inactive”. In the case of `O=C(C1=C[C@H](c2coc3ccccc3c2=O)C[C@H](OCCCCO)O1)N1CCOCCOCCOCCOCC1`, the cytotoxicity call is “inactive”.

`COc1ccc([Si](C)(C)[C@@H]2[C@@H](CCn3cc(CCO)nn3)O[C@]3(C(=O)N(Cc4ccc(N5C(=O)c6cccc7cccc5c67)cc4)c4ccccc43)[C@H]2C)cc1`: the cytotoxicity call was “active”.

Turning to `C[C@@H]1CCCCO[C@@H](CN(C)Cc2ccccc2)[C@@H](C)CN([C@@H](C)CO)C(=O)c2cc(NC(=O)Nc3ccc(F)cc3)ccc2O1`, the cytotoxicity call is “inactive”. With `C[C@H]1CCCCO[C@@H](CN(C)S(=O)(=O)c2ccc(Cl)cc2)[C@@H](C)CN([C@@H](C)CO)C(=O)c2cc(NS(=O)(=O)c3ccc(Cl)cc3)ccc2O1`, the cytotoxicity call is “inactive”. Regarding `C[C@@H]1CN([C@@H](C)CO)C(=O)c2cc(C#Cc3cccnc3)cnc2O[C@H]1CN(C)S(=O)(=O)c1ccccc1F`, the cytotoxicity call is “inactive”. Turning to `C[C@@H]1ON(c2ccc(I)cc2)[C@H](c2ccc(OC(=O)OC(C)(C)C)cc2)[C@H]1C(=O)N1C(=O)OC[C@H]1Cc1ccccc1`, the cytotoxicity call is “inactive”.

`COc1ccc(S(=O)(=O)N(C)C[C@H]2Oc3ncc(Br)cc3C(=O)N([C@@H](C)CO)C[C@@H]2C)cc1`: the cytotoxicity call is “inactive”. `COCC#Cc1ccc2c(c1)O[C@@H](CN(C)C(=O)CN(C)C)[C@H](C)CN([C@H](C)CO)S2(=O)=O`: the cytotoxicity call is “inactive”.

For `COc1ccccc1S(=O)(=O)N(C)C[C@H]1Oc2ncc(Br)cc2C(=O)N([C@@H](C)CO)C[C@H]1C`, the cytotoxicity call was “inactive”. With `COCC(=O)Nc1ccc2c(c1)C(=O)N(C)[C@@H]1CC[C@@H](CC(=O)N3CCc4ccccc4C3)O[C@@H]1CO2`, the cytotoxicity call was “inactive”. On to `C[C@@H]1CN([C@@H](C)CO)C(=O)Cc2cc(NC(=O)Nc3ccc(F)cc3)ccc2O[C@@H]1CN(C)Cc1ccc(C(=O)Nc2ccccc2N)cc1`, for which the cytotoxicity call was “active”. Take `C[C@@H]1CN([C@@H](C)CO)C(=O)c2cc(NC(=O)Cc3ccccc3)ccc2O[C@@H]1CN(C)S(C)(=O)=O`: the cytotoxicity call is “inactive”.

On to `COc1cccc(CNC(=O)C[C@@H]2C=C[C@H](NC(=O)C3CCOCC3)[C@@H](CO)O2)c1`, for which the cytotoxicity call was “inactive”. In the case of `COc1ccc(S(=O)(=O)N(C)C[C@H]2OCCCC[C@@H](C)Oc3ccc(NS(=O)(=O)c4cn(C)cn4)cc3C(=O)N([C@H](C)CO)C[C@H]2C)cc1`, the cytotoxicity call was “active”. In the case of `CN1CCN(C(=O)C[C@@H]2C[C@H]3c4cc(NC(=O)c5ccc6c(c5)OCO6)ccc4O[C@H]3[C@H](CO)O2)CC1`, the cytotoxicity call was “inactive”. As for `C[C@H](CO)N1C[C@H](C)[C@@H](CN(C)S(=O)(=O)c2ccc(Cl)cc2)Oc2ccc(NS(=O)(=O)c3cn(C)cn3)cc2C1=O`, the cytotoxicity call is “inactive”. On to `CC(C)N1C[C@H](CNCc2ccc(Oc3ccccc3)cc2)Oc2c(NC(=O)c3ccncc3)cccc2C1=O`, for which the cytotoxicity call is “inactive”. As to `C[C@@H]1CN([C@@H](C)CO)C(=O)Cc2cc(NC(=O)CCCN(C)C)ccc2O[C@@H]1CN(C)Cc1ccc(Oc2ccccc2)cc1`, the cytotoxicity call was “active”. As to `Cc1ccc(S(=O)(=O)Nc2ccc3c(c2)C(=O)N([C@@H](C)CO)C[C@@H](C)[C@H](CN(C)C(=O)Cc2ccccc2)OCCCC[C@H](C)O3)cc1`, the cytotoxicity call is “inactive”. To `COc1ccc(CNC(=O)N(C)C[C@@H]2OCc3ccccc3-c3c(n(C)c4ccccc34)C(=O)N([C@@H](C)CO)C[C@@H]2C)cc1` belongs “inactive”.

For `CC[C@H]1Sc2ccccc2NC1=O`, the cytotoxicity call was “inactive”. Regarding `C[C@H](CO)N1C[C@H](C)[C@H](CN(C)S(=O)(=O)c2cccs2)Oc2ncc(C#Cc3ccccc3)cc2C1=O`, the cytotoxicity call was “inactive”. As to `Cc1ccc(S(=O)(=O)Nc2cccc3c2O[C@@H](CN(C)Cc2ccc(Cl)c(Cl)c2)[C@@H](C)CN([C@@H](C)CO)C3=O)cc1`, the cytotoxicity call was “inactive”. Regarding `C[C@H]1CN([C@@H](C)CO)C(=O)c2cccc(NC(=O)Nc3ccc4c(c3)OCO4)c2O[C@@H]1CN(C)Cc1ccc(Oc2ccccc2)cc1`, the cytotoxicity call was “inactive”. `COc1ccc(-c2cn(CCNC(=O)[C@@H](NS(=O)(=O)c3ccc(C)cc3)C(C)C)nn2)cc1OC`: the cytotoxicity call was “inactive”. On to `CC(/C=C/C(=O)NO)=C\c1ccccc1OCc1cn(C[C@@H]2CCCN2S(=O)(=O)c2ccc(C)cc2)nn1`, for which the cytotoxicity call was “active”. To `C[C@@H]1CCCCO[C@@H](CN(C)Cc2ccc(Cl)c(Cl)c2)[C@@H](C)CN([C@H](C)CO)C(=O)c2cc(NC(=O)c3ccccc3)ccc2O1` belongs “inactive”. In the case of `COc1ccc(S(=O)(=O)N(C)C[C@H]2OCCCC[C@H](C)Oc3ccc(NC(=O)C4CCCCC4)cc3C(=O)N([C@@H](C)CO)C[C@@H]2C)cc1`, the cytotoxicity call is “inactive”. For the molecule `C=CCOC(=O)[C@H]1[C@@H]2C(=O)O[C@@H](c3ccccc3)[C@@H](c3ccccc3)N2[C@@H](c2ccc(OCCOC(=O)[C@@H]3C[C@@H]4C(=O)N5CCC[C@H]5C(=O)N4[C@@H]3c3cccc(OCCO)c3)cc2)[C@]12C(=O)Nc1ccc(I)cc12`, the cytotoxicity call is “inactive”. Turning to `CC(=O)c1ccn[nH]1`, the cytotoxicity call was “inactive”.

For the molecule `CO[C@@H]1CN(C)C(=O)c2ccc(NC(=O)NC(C)C)cc2OC[C@H](C)N(Cc2ccc(-c3ccccn3)cc2)C[C@@H]1C`, the cytotoxicity call is “inactive”. For `CO[C@H](CN(C)S(=O)(=O)c1ccc(C)cc1)[C@@H](C)CN([C@@H](C)CO)S(=O)(=O)c1cccc(Cl)c1`, the cytotoxicity call is “inactive”. In the case of `CCNC(=O)C[C@H]1CC[C@H]2[C@@H](COC[C@H](O)CN2C(=O)Nc2c(C)noc2C)O1`, the cytotoxicity call was “inactive”. Take `CN1CCN(C)[C@@H](CO)C1`: the cytotoxicity call is “inactive”. As to `C[C@@H]1CN([C@H](C)CO)C(=O)c2cc(NS(=O)(=O)c3ccccc3)ccc2O[C@@H]1CN(C)Cc1ccc(Cl)c(Cl)c1`, the cytotoxicity call was “active”. Consider `C[C@H](CO)N1C[C@H](C)[C@H](CN(C)C(=O)C2CCCCC2)OCCCC[C@H](C)Oc2ccc(NS(=O)(=O)c3ccccc3)cc2C1=O`, for which the cytotoxicity call was “inactive”.

For `C[C@@H]1CN([C@@H](C)CO)C(=O)c2cc(NC(=O)Nc3ccc(C(F)(F)F)cc3)ccc2O[C@H]1CN(C)Cc1ccc(Cl)c(Cl)c1`, the cytotoxicity call was “inactive”. As to `CCCCCCCCCCCCCCCC[N+](C)(C)Cc1ccccc1.[Cl-]`, the cytotoxicity call was “active”.

For the molecule `Cc1ccc(S(=O)(=O)N(C)C[C@@H]2Oc3ccc(NS(=O)(=O)c4ccc(F)cc4)cc3CC(=O)N([C@H](C)CO)C[C@H]2C)cc1`, the cytotoxicity call is “inactive”.

Take `COc1ccc(S(=O)(=O)Nc2ccc3c(c2)C(=O)N([C@H](C)CO)C[C@H](C)[C@@H](CN(C)C(=O)C2CCCCC2)OCCCC[C@H](C)O3)cc1`: the cytotoxicity call is “inactive”. For `COc1ccc(C[C@@H]2c3cc(OC)c(OC)cc3CC[N@+]2(C)CCC(=O)OCCCCCOC(=O)CC[N@@+]2(C)CCc3cc(OC)c(OC)cc3[C@H]2Cc2ccc(OC)c(OC)c2)cc1OC`, the cytotoxicity call was “active”.

Take `C[C@@H]1CN([C@@H](C)CO)S(=O)(=O)c2ccc(-c3ccccc3F)cc2O[C@H]1CN(C)S(C)(=O)=O`: the cytotoxicity call was “inactive”.

`C[C@H]1CN([C@@H](C)CO)C(=O)Cc2cc(NC(=O)C3CC3)ccc2O[C@@H]1CN(C)Cc1ccc(Oc2ccccc2)cc1`: the cytotoxicity call was “inactive”.

With `COc1ccc([C@H]([C@H](Cc2ccccc2)OC(C)=O)N(CC#C[C@@H](O)c2ccccc2)[C@@H](Cc2ccccc2)C(OC)OC)cc1`, the cytotoxicity call was “active”. As to `C[C@H](CO)N1C[C@H](C)[C@@H](CN(C)C(=O)Nc2ccc(C(F)(F)F)cc2)Oc2ccc(NC(=O)Cc3cn(C)c4ccccc34)cc2C1=O`, the cytotoxicity call was “inactive”. As to `C[C@H](CO)N1C[C@H](C)[C@@H](CN(C)C(=O)NC2CCCCC2)OCCCC[C@H](C)Oc2ccc(NS(=O)(=O)c3cccs3)cc2C1=O`, the cytotoxicity call is “inactive”.

For `C[C@H]1CCCCO[C@@H](CN(C)C(=O)Nc2ccc(C(F)(F)F)cc2)[C@@H](C)CN([C@@H](C)CO)C(=O)c2cc(N(C)C)ccc2O1`, the cytotoxicity call was “inactive”. Regarding `COc1ccc(CN(C)C[C@H]2Oc3ccc(NC(=O)Nc4cccc5ccccc45)cc3C(=O)N([C@@H](C)CO)C[C@@H]2C)cc1`, the cytotoxicity call is “inactive”. For the molecule `c1ccc(-c2cccs2)nc1`, the cytotoxicity call was “inactive”. Turning to `CC(C)C[C@@H](N)C(=O)N[C@H]1C(=O)N[C@@H](CC(N)=O)C(=O)N[C@H]2C(=O)N[C@H]3C(=O)N[C@H](C(=O)N[C@H](C(=O)O)c4cc(O)cc(O)c4-c4cc3ccc4O)[C@H](O)c3ccc(c(Cl)c3)Oc3cc2cc(c3O[C@@H]2O[C@H](CO)[C@@H](O)[C@H](O)[C@H]2O[C@H]2C[C@](C)(N)[C@H](O)[C@H](C)O2)Oc2ccc(cc2Cl)[C@H]1O`, the cytotoxicity call was “inactive”. Take `C[C@H](CO)N1C[C@H](C)[C@H](CN(C)Cc2ccc(Cl)c(Cl)c2)Oc2ccc(NC(=O)Nc3cccc4ccccc34)cc2CC1=O`: the cytotoxicity call was “inactive”. As to `Cc1ccccc1S(=O)(=O)N1C[C@@H](O)COC[C@@H]2O[C@H](CC(=O)NCCc3ccncc3)CC[C@H]21`, the cytotoxicity call was “inactive”.

For the molecule `C[C@@H]1CCCCO[C@H](CN(C)Cc2ccc3c(c2)OCO3)[C@@H](C)CN([C@@H](C)CO)C(=O)c2cc(NC(=O)NC3CCCCC3)ccc2O1`, the cytotoxicity call was “active”. Turning to `COc1cccc(NC(=O)N2C[C@@H](O)COC[C@@H]3O[C@H](CC(=O)NCCCN4CCOCC4)CC[C@H]32)c1`, the cytotoxicity call was “inactive”.

Turning to `O=C(CCCCCCC(=O)Nc1ccccc1O)N/N=C/c1ccc(N(c2ccccc2)c2ccccc2)cc1`, the cytotoxicity call was “active”. For the molecule `CCOC(=O)CSc1nnc2c3sc4nc(N5CCOCC5)c5c(c4c3ncn12)CC(C)(C)OC5`, the cytotoxicity call was “active”. Then `C[C@H]1CCCCO[C@H](CN(C)S(=O)(=O)c2cn(C)cn2)[C@@H](C)CN([C@@H](C)CO)C(=O)c2cc(NS(=O)(=O)c3cccs3)ccc2O1`, with “inactive”. Consider `COc1ccc2c3c([nH]c2c1)[C@@H](CO)N(C[C@]13CN(CC2CCOCC2)C1)C(=O)Nc1c(noc1C)C`, for which the cytotoxicity call is “inactive”. With `C[C@@H]1CN([C@H](C)CO)C(=O)c2cc(NC(=O)c3ccncc3)ccc2O[C@@H]1CN(C)Cc1ccc(Oc2ccccc2)cc1`, the cytotoxicity call is “inactive”. Then `Nc1ccn([C@@H]2CS[C@H](CO)O2)c(=O)n1`, with “inactive”; and `O=C(C[C@@H]1C[C@H]2c3cc(NC(=O)Nc4ccccc4F)ccc3O[C@H]2[C@H](CO)O1)NCc1ccc(Oc2ccccc2)cc1`, with “inactive”; and `C[C@@H]1CN([C@H](C)CO)C(=O)c2cccc(NC(=O)Nc3ccc(F)cc3)c2O[C@@H]1CN(C)S(=O)(=O)c1cn(C)cn1`, with “inactive”. Then `C[C@@H]1CN([C@@H](C)CO)C(=O)c2cc(/C=C/c3ccccc3)cnc2O[C@H]1CN(C)C(=O)c1cnccn1`, with “inactive”. Regarding `COc1ccc(NC(=O)N(C)C[C@@H]2OCCCC[C@H](C)Oc3ccc(NC(=O)Nc4ccccc4)cc3C(=O)N([C@@H](C)CO)C[C@@H]2C)cc1`, the cytotoxicity call was “inactive”. Take `COCCOC(=O)N1C(=O)[C@@]2(c3cc(C#Cc4ccc(OC)cc4)ccc31)[C@H](C(=O)N1CCCCCCC1)[C@H]1C(=O)O[C@H](c3ccccc3)[C@H](c3ccccc3)N1[C@@H]2c1ccc(OCCO)cc1`: the cytotoxicity call was “inactive”. Regarding `C[C@@H]1CN([C@@H](C)CO)C(=O)c2cc(C#Cc3cccc(F)c3)cnc2O[C@H]1CN(C)Cc1ccccn1`, the cytotoxicity call was “inactive”. Consider `CCOC(=O)[C@H]1C/C=C/C[C@H](C(=O)OCC)C(=O)O[C@H]2[C@@H](OC)O[C@H](CO)[C@@H](OC(=O)Nc3ccc(OC)cc3)[C@@H]2OC1=O`, for which the cytotoxicity call was “inactive”. With `CN1CCN(C(=O)C[C@H]2CC[C@H]3[C@@H](COc4ccc(NC(=O)c5cccs5)cc4C(=O)N3C)O2)CC1`, the cytotoxicity call was “inactive”.

The values are drawn from the antibiotic and cytotoxicity screens of Wong et al. (2023).
